The source of these data is PubChem BioAssay (EPA / NIEHS).

A word on the AC50: it is the midpoint of the concentration-response curve, whichever way the signal moves.

Activity calls are given as the source filed them. The calls were made as follows: active = hit-call score of the fitted dose curve at least 0.9, where 1 is the maximum; inactive = score below 0.9.

Read-out in this experiment: Monocyte Chemoattractant Protein-1 (MCP1), CCL2 (gene 6347)
Description: BSK_3C_MCP1: BioMAP Diversity Plus: 3C Assay for Monocyte Chemoattractant Protein-1 (MCP1) Biomarker Activity (AID 2283017). The conditions noted are these: primary human endothelial cells (HUVEC); actives raise or lower the signal. The method, then:
BSK_3C is a cell-based, multiplexed-readout assay that uses umbilical vein endothelium, a human vascular primary cell, with measurements taken at 24 hours after chemical dosing in a 96-well plate.BSK_3C_MCP1 is an assay component measured in the BSK_3C assay. It measures MCP-1 antibody related to regulation of gene expression using ELISA technology.Data from the assay component BSK_3C_MCP1 was analyzed into 1 assay endpoint. This assay endpoint, BSK_3C_MCP1, was analyzed with bidirectional fitting relative to DMSO as the negative control and baseline of activity. Using a type of binding reporter, gain or loss-of-signal activity can be used to understand changes in the signaling as they relate to the gene CCL2. Furthermore, this assay endpoint can be referred to as a primary readout, because this assay has produced multiple assay endpoints where this one serves a signaling function. To generalize the intended target to other relatable targets, this assay endpoint is annotated to the cytokine intended target family, where the subfamily is chemotactic factor.
The levels of cell surface (or secreted, indicated by the prefix "s") biomarker endpoints were measured by ELISA. Overt cytotoxicity to cells in confluent adherent cultures (all systems other than the BT system) was assessed by measuring total protein levels using sulforhodamine B (SRB) staining in parallel cultures at the time of biomarker measurements, indicated as SRB endpoints. For proliferation assays for adherent cell types, individual cell types are cultured at sub-confluence and relative cell numbers quantified by SRB staining at time points optimized for each system (48 h: 3C and CASM3C systems; 72 h: BT and HDF3CGF systems; 96 h: SAg system). SRB was performed by staining cells with 0.1% SRB after fixation with 10% TCA and reading wells at 560 nm.Viability and proliferation of PBMC (T cells) was quantified by Alamar Blue reduction for the SAg and BT systems. For PBMC viability (referred to as PBMC Cytotoxicity within the assay endpoint names), cells were plated (75,000/well in a 96-well plate) and then chemical samples added for 1 h before addition of activators, SEB and TSST-1 (20 ng/mL final concentration each). Cells were incubated for 90 h. Then, Alamar Blue (20 uL/well) (Invitrogen, Cat DAL1100) was added for 6 h, and the plates were read with a fluorescence microplate reader at 546/580 nm (excitation/emission). For PBMC proliferation, cells were plated and activated as above but incubated for only 16 h prior to addition of Alamar Blue. Plates were read after 6 h.
As to `CCCCc1ccccc1`, the outcome was inactive.
Consider `O=C(O)C(F)(F)OC(F)(F)C(F)(F)OC(F)(F)C(=O)O`, for which the outcome was inactive.
Regarding `O=[N+]([O-])c1ccc(Cl)c(Cl)c1`, the result was inactive.
As to `Cc1ccc(O)cc1C`, the outcome was inactive.
The same measure, in the same setting: as for `NC(=O)C(F)(F)C(F)(F)F`, the entry is “inactive”; as for `CC(Cl)CN(C)C` (stereo not given), “inactive”; as for `CC(O)C(F)(F)C(F)(F)F` (stereo not given), “inactive”.
For the compound `N#Cc1c(-c2ccc(Cl)cc2)[nH]c(C(F)(F)F)c1Br`, the AC50 is 0.169 µM (active).
For the compound `OCC(F)(F)OC(F)(F)C(F)(F)OC(F)(F)C(F)(F)OC(F)(F)CO`, the result was inactive.
For the compound `ClC(Cl)=C(c1ccc(Cl)cc1)c1ccccc1Cl`, the AC50 was 12.1 µM (active).
On the same count and under the same terms, the figure for `CCCN(CCC)c1c([N+](=O)[O-])cc(C(C)C)cc1[N+](=O)[O-]` is 32 µM (active); for `CCCCOCCOP(=O)(OCCOCCCC)OCCOCCCC` it is 3.97 µM (active).
Consider `CCOP(=S)(OCC)SCSCC`, for which the outcome was inactive.
With `CC(C)(C)OOC(C)(C)C`, the result was inactive.
Same read-out and setting: the entry for `CCOP(=S)(S)OCC` is “inactive”; for `c1cc2c3c(cccc3c1)CC2` it is “inactive”.
For `O=c1ssc(Cl)c1Cl`, the AC50 was 8.43 µM (active).
For `C=CC(=O)OCC(F)(F)C(F)F`, the outcome was inactive.
For the compound `OCC(F)(F)OC(F)(F)C(F)(F)OC(F)(F)CO`, the result was inactive.
For `CCCCN(CCCC)SN(C)C(=O)Oc1cccc2c1OC(C)(C)C2`, the AC50 is 30.6 µM (active).
Take `c1ccc(OP(Oc2ccccc2)Oc2ccccc2)cc1`: the outcome was inactive.
Same read-out and setting: as for `CCOP(=S)(OCC)SCS(=O)(=O)CC`, the entry is “inactive”; as for `Nc1ccc([N+](=O)[O-])cc1Cl`, “inactive”; as for `CCOP(=S)(OCC)SCn1nnc2ccccc2c1=O`, “inactive”.
With `CC(Cc1ccc(OCC(=O)O)cc1)NCC(O)c1csc(C(F)(F)F)n1` (stereo not given), the outcome was inactive.
Consider `CC(C)(C)c1ccccc1OP(=O)(Oc1ccccc1)Oc1ccccc1`, for which the AC50 is 20 µM (active).
In the case of `COP(N)(=S)OC`, the outcome was inactive.
The same measure, in the same setting: as for `CC(C)(C)c1ccc(O)cc1`, the entry is “inactive”; as for `[N-]=[N+]=[N-]`, “inactive”.
On the same count and under the same terms, the entry for `CCOC(=O)c1ccccc1C(=O)OCC` is “inactive”; for `Cc1c([N+](=O)[O-])cc2c(c1[N+](=O)[O-])C(C)(C)CC2(C)C` it is “inactive”.
Still for that read-out and setting: the entry for `O=P1(N(CCCl)CCCl)NCCCO1` (stereo not given) is “inactive”.
For `ClC1=C(Cl)C2(Cl)C3C(Cl)C(Cl)CC3C1(Cl)C2(Cl)Cl` (stereo not given), the AC50 was 34.3 µM (active).
As to `ClC(Cl)(Cl)c1ccccc1`, the outcome was inactive.
Same read-out and setting: the entry for `CCOP(=S)(OCC)SCSc1ccc(Cl)cc1` is “inactive”; for `CCCCN(CCCC)N=O` it is “inactive”; for `CCN(CC)c1ccccc1` it is “inactive”.
For `O=P(OCC(Br)CBr)(OCC(Br)CBr)OCC(Br)CBr` (stereo not given), the AC50 was 17.4 µM (active).
Turning to `Cc1ccc(N)cc1N`, the result was inactive.
Still for that read-out and setting: as for `c1ccc2c(c1)Nc1ccccc1S2`, the entry is “inactive”.
